# Assay results: article PMC7862700, “An all-to-all approach to the identification of sequence-specific readers for epigenetic DNA modifications on cytosine”
# What was measured:
# Experiment in all cases: DAPPL (digital affinity profiling via proximity ligation, sequencing); 10 mM Tris-HCl pH 7.5, 50 mM NaCl, 1 mM DTT, 4% glycerol, room temperature, 30 min; GST-TFs on glutathione beads, 16-mer random dsDNA library, 0.1% formaldehyde crosslink after washing; high values mean tight binding
# Conditions in all cases: protein: recombinant; tags: N-terminal GST; dsDNA, one strand shown
# FLI1 = biological target: T1, FLI1 (Homo sapiens, UniProt Q01543 1-452)
# T1 sequence: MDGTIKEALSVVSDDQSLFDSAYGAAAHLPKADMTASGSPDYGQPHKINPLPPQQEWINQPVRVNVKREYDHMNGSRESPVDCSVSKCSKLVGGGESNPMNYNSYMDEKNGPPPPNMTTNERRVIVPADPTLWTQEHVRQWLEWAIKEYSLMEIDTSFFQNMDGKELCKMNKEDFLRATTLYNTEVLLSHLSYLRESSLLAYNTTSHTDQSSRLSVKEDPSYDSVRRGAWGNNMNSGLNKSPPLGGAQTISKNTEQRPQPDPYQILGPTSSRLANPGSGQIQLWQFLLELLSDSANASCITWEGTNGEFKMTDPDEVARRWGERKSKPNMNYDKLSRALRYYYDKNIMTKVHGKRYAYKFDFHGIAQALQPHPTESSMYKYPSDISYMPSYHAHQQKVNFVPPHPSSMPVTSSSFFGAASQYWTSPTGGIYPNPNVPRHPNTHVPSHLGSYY
# How it was run: (§1)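 Pools were built from human transcription factors expressed in yeast as GST fusions, captured on glutathione beads and DNA-barcoded, along with a tag-only sample. Incubation with 200 nmole of a 16-mer random double-stranded DNA library lasted 30 min at room temperature in Tris/NaCl/DTT/glycerol buffer, and was followed by washing, 0.1% formaldehyde crosslinking, proximity ligation, PCR amplification and Illumina NextSeq500 sequencing. Binding signal is the quotient of each hexamer's read frequency for a factor and its frequency for the tag-only sample.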
# ELK1 = biological target: T2, ELK1 (Homo sapiens, UniProt P19419 1-428)
# T2 sequence: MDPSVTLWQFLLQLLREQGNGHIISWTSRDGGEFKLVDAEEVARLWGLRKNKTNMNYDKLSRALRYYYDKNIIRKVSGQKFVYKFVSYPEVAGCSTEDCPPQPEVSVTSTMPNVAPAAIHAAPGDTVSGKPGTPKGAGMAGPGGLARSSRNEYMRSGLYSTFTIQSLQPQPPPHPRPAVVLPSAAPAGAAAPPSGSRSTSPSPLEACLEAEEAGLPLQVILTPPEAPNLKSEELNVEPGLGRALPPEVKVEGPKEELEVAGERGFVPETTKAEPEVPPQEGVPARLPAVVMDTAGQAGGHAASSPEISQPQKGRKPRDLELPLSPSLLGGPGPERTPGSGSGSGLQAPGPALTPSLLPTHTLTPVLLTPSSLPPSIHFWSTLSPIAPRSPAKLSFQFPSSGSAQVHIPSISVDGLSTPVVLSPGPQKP
# How it was run: as §1
# GABPA = biological target: T3, GABPA (Homo sapiens, UniProt Q06546 1-454)
# T3 sequence: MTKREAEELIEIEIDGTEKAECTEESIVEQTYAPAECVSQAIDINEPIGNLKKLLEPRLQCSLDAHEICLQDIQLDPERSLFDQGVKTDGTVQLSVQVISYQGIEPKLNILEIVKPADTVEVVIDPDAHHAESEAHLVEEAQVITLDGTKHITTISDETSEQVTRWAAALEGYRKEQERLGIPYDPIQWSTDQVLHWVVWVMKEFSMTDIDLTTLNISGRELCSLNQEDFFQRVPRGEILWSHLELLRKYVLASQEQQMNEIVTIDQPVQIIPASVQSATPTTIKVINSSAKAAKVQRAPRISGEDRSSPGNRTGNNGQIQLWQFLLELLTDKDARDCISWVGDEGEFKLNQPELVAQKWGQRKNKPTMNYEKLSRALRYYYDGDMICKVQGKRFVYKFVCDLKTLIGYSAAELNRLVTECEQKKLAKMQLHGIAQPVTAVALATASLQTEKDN
# How it was run: as §1
# ERG = biological target: T4, ERG (Homo sapiens, UniProt P11308 1-479)
# T4 sequence: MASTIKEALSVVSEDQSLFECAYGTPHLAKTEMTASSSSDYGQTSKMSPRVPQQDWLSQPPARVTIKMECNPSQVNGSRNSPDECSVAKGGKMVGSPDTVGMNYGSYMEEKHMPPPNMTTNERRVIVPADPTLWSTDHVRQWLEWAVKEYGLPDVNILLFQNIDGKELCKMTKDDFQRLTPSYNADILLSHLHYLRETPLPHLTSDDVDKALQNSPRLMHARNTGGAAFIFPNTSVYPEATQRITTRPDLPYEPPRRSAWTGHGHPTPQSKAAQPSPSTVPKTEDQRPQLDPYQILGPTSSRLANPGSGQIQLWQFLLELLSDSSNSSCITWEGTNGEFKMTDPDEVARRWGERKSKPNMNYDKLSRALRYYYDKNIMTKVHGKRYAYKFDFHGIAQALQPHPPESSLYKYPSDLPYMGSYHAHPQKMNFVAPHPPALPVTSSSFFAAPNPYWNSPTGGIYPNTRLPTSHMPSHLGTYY
# How it was run: as §1
# ELF1 = ELF1 (Homo sapiens, UniProt P32519 1-619)
# Sequence of ELF1 (P32519 whole entry): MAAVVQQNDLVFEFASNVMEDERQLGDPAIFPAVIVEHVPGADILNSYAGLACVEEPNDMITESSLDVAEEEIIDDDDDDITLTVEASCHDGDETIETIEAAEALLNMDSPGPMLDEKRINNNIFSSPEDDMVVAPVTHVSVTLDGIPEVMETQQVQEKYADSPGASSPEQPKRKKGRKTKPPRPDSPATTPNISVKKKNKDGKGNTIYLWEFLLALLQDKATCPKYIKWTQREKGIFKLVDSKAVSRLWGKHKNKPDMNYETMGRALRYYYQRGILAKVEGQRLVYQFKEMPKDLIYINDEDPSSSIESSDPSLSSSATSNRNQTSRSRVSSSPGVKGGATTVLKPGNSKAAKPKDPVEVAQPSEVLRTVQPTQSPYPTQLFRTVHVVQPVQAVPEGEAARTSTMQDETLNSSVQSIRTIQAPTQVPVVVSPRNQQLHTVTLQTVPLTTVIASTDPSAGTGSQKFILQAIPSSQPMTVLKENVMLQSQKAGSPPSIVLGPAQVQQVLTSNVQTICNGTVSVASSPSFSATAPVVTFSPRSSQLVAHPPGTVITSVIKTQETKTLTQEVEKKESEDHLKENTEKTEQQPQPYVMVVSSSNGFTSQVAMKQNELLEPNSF
# How it was run: as §1
# EHF = biological target: T5, EHF (Homo sapiens, UniProt Q9NZC4 1-300)
# T5 sequence: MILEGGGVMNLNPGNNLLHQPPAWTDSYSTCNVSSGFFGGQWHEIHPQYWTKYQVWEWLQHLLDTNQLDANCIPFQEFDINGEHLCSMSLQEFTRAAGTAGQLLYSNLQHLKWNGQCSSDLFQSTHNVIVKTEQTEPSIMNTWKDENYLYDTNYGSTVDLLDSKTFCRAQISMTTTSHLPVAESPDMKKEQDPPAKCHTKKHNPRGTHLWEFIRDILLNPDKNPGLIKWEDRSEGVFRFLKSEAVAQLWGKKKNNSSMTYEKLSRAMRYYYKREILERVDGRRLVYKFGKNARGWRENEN
# How it was run: as §1
# SPI1 = SPI1 (Homo sapiens, UniProt P17947 1-270)
# How it was run: as §1
# SPIB = SPIB (Homo sapiens, UniProt Q01892 1-262)
# Sequence of SPIB (Q01892 whole entry): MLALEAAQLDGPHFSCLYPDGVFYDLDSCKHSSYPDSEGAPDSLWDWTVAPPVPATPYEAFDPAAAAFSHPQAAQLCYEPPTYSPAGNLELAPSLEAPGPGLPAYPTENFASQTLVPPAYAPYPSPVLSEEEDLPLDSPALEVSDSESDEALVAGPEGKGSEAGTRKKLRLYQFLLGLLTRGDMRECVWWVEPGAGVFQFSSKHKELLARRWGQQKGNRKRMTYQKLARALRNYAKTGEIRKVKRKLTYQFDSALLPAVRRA
# How it was run: as §1
# ELK3 = biological target: T6, ELK3 (Homo sapiens, UniProt P41970 1-407)
# T6 sequence: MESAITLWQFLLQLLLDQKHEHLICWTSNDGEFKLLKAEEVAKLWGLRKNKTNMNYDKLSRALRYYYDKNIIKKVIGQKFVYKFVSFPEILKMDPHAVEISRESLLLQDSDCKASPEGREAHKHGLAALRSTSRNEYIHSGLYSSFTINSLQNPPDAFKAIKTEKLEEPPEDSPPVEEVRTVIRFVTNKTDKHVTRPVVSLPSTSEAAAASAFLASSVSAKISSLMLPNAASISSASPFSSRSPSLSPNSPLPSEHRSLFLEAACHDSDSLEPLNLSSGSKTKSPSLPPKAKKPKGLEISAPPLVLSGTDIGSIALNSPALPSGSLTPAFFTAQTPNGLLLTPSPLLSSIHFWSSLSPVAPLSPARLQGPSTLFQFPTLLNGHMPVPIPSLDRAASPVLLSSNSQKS
# How it was run: as §1
Sequence,binding signal (FLI1),binding signal (ELK1),binding signal (GABPA),binding signal (ERG),binding signal (ELF1),binding signal (EHF),binding signal (SPI1),binding signal (SPIB),binding signal (ELK3)
AACATG,"1.24 fold enrichment (6-mer frequency, TF over GST control)","1.21 fold enrichment (6-mer frequency, TF over GST control)","1.15 fold enrichment (6-mer frequency, TF over GST control)","1.16 fold enrichment (6-mer frequency, TF over GST control)","1.22 fold enrichment (6-mer frequency, TF over GST control)","1.05 fold enrichment (6-mer frequency, TF over GST control)","1.15 fold enrichment (6-mer frequency, TF over GST control)","1.16 fold enrichment (6-mer frequency, TF over GST control)","1.19 fold enrichment (6-mer frequency, TF over GST control)"
CTCGCT,"1.81 fold enrichment (6-mer frequency, TF over GST control)","1.67 fold enrichment (6-mer frequency, TF over GST control)","1.72 fold enrichment (6-mer frequency, TF over GST control)","1.63 fold enrichment (6-mer frequency, TF over GST control)","1.75 fold enrichment (6-mer frequency, TF over GST control)","1.6 fold enrichment (6-mer frequency, TF over GST control)","1.54 fold enrichment (6-mer frequency, TF over GST control)","1.81 fold enrichment (6-mer frequency, TF over GST control)","1.41 fold enrichment (6-mer frequency, TF over GST control)"
GTACCT,"1.36 fold enrichment (6-mer frequency, TF over GST control)","1.16 fold enrichment (6-mer frequency, TF over GST control)","1.26 fold enrichment (6-mer frequency, TF over GST control)","1.16 fold enrichment (6-mer frequency, TF over GST control)","1.22 fold enrichment (6-mer frequency, TF over GST control)","1.29 fold enrichment (6-mer frequency, TF over GST control)","1.12 fold enrichment (6-mer frequency, TF over GST control)","1.18 fold enrichment (6-mer frequency, TF over GST control)","1.1 fold enrichment (6-mer frequency, TF over GST control)"
TGGTTC,"1.45 fold enrichment (6-mer frequency, TF over GST control)","1.33 fold enrichment (6-mer frequency, TF over GST control)","1.35 fold enrichment (6-mer frequency, TF over GST control)","1.29 fold enrichment (6-mer frequency, TF over GST control)","1.28 fold enrichment (6-mer frequency, TF over GST control)","1.31 fold enrichment (6-mer frequency, TF over GST control)","1.32 fold enrichment (6-mer frequency, TF over GST control)","1.37 fold enrichment (6-mer frequency, TF over GST control)","1.32 fold enrichment (6-mer frequency, TF over GST control)"
ATATGA,"1.11 fold enrichment (6-mer frequency, TF over GST control)","1.07 fold enrichment (6-mer frequency, TF over GST control)","1.1 fold enrichment (6-mer frequency, TF over GST control)","1.14 fold enrichment (6-mer frequency, TF over GST control)","1.06 fold enrichment (6-mer frequency, TF over GST control)","1.07 fold enrichment (6-mer frequency, TF over GST control)","1.1 fold enrichment (6-mer frequency, TF over GST control)","1.1 fold enrichment (6-mer frequency, TF over GST control)","1.18 fold enrichment (6-mer frequency, TF over GST control)"
TACATC,"1.63 fold enrichment (6-mer frequency, TF over GST control)","1.67 fold enrichment (6-mer frequency, TF over GST control)","1.51 fold enrichment (6-mer frequency, TF over GST control)","1.65 fold enrichment (6-mer frequency, TF over GST control)","1.53 fold enrichment (6-mer frequency, TF over GST control)","1.6 fold enrichment (6-mer frequency, TF over GST control)","1.57 fold enrichment (6-mer frequency, TF over GST control)","1.65 fold enrichment (6-mer frequency, TF over GST control)","1.74 fold enrichment (6-mer frequency, TF over GST control)"
ATGTGG,"1.08 fold enrichment (6-mer frequency, TF over GST control)","1.05 fold enrichment (6-mer frequency, TF over GST control)","1.11 fold enrichment (6-mer frequency, TF over GST control)","1.21 fold enrichment (6-mer frequency, TF over GST control)","1.18 fold enrichment (6-mer frequency, TF over GST control)","1.23 fold enrichment (6-mer frequency, TF over GST control)","1.02 fold enrichment (6-mer frequency, TF over GST control)","1.31 fold enrichment (6-mer frequency, TF over GST control)","1.1 fold enrichment (6-mer frequency, TF over GST control)"
